Results from PubChem BioAssay (NCATS).
Results filed as inconclusive are left out. Calls of active or inactive are those of the source. Unless noted, calls follow the shape of the dose curve; as a rule, active = well fitted curve in the direction sought with a large enough effect; inconclusive = small, poorly fitted or top-dose-only effect, or another doubt; inactive = no such curve, though single readings can be large; an effect the other way counts as inactive or inconclusive.

Key:
[1] = target: Lysosomal acid glucosylceramidase (Homo sapiens) (UniProt P04062); assay: Glucocerebrosidase-p2 (AID 348; in the data active = potency below about 10 µM; also: potency is read from the fitted curve at half-maximal effect); settings: purified GBA, blue fluorogenic substrate, 40 min
Summary of the method: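 Normal human glucocerebrosidase (0.2 nM) with blue fluorogenic substrate (80 uM final) in citrate/phosphate pH 5.9 with 10mM sodium taurocholate, 0.01% tween-20; 40 min RT, NaOH/glycine stop; fluorescence Ex 365/Em 440; AC50 from a titration from 0.6 nM upwards.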

[2] = AP1 Signaling Pathway (AID 357; active = well fitted curve in either direction with a large enough effect, not every such curve was filed as active;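 also: ME-180 reporter cells stimulated with EGF at its EC50 level; % is scaled to controls: 0 for no effect and ±100 for the full control effect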); settings: ME-180 AP-1-bla reporter, EGF-induced, beta-lactamase ratio, 5 h; at 7.69 µM (top of the series) unless noted
Summary of the method: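 First, ME-180 AP-1-bla cells were cultured overnight at 37 °C in low-serum Opti-MEM. Next, titrated compounds with EC50 EGF were incubated 5 hours. Finally, CCF4 was added for 2.5 hours and the 460/530 nm ratio recorded.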

[3] = target: Cytochrome P450 1A2 (Homo sapiens) (UniProt P05177); assay: p450-cyp1a2 (AID 410; calls by dose curve; also: potency is read from the fitted curve at half-maximal effect;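 as to activity change, negative = inhibition: -100% = full effect of reference inhibitor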); settings: recombinant CYP1A2, luciferin-ME demethylation, luminescence; series mostly up to 57 µM
Summary of the method: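 Read-out is luminescence from luciferin produced by CYP1A2 demethylation of Luciferin-ME (100uM, at Km). Detection reagent stopped the 60 min NADPH-dependent reaction; signals were normalized to 57 uM furafylline.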

[4] = NFAT Signaling Pathway (AID 444; active = well fitted curve in either direction with a large enough effect, not every such curve was filed as active;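 also: carbachol stimulus at about its EC50 of 1 µM final; % is scaled to controls: 0 for no effect and ±100 for the full control effect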); settings: Jurkat NFAT-bla M1, carbachol, beta-lactamase ratio, 5 h; at 7.69 µM (top of the series) unless noted
Summary of the method: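 Read-out: CCF4 FRET ratio (460 nm/530 nm) after 1 h RT dye loading, used for %activity and AC50 from titration series. Cells: Jurkat NFAT-β-lactamase/M1 line, treated with compound plus 1 uM carbachol for 5 h, 37 °C.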

[5] = target: Glucocorticoid receptor (Homo sapiens) (UniProt P04150); assay: GR-GFP Redistribution (AID 450;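 active = compounds whose dose series gives a full or clear partial fitted curve of increased nuclear translocation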; also: potency is read from the fitted curve at half-maximal effect); settings: U2OS GR-GFP nuclear translocation, laser cytometry, 2 h
[6] = target: Glucocorticoid receptor (Homo sapiens) (UniProt P04150); assay: GR-EFC Redistribution (AID 451; calls by dose curve; also: potency is read from the fitted curve at half-maximal effect); settings: CHO-K1 GR-EFC translocation, beta-gal luminescence, 2 h
Summary of the method: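 Translocation of GR-ED fusion to nuclear EA restores b-gal, read by luminescence after 1 h room-temperature detection. Engineered CHO-K1 biosensor cells, 1,000/well, exposed 2 h at 37 C to titrations up to 46 uM final.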

[7] = target: 3',5'-cyclic-AMP phosphodiesterase 4B (Homo sapiens) (UniProt Q07343); assay: qHTS Assay for Inhibitors of PDE-IV (AID 607; active = well fitted activation curve with a large enough effect in the main read-out, with a control signal flat, not every such curve was filed as active; also: % of control where 0% means no effect); settings: HEK293 ACTOne CNG channel cells, membrane potential fluorescence; series mostly up to 22.9 µM
Summary of the method: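 Live HEK293 cells with a modified cyclic nucleotide-gated (CNG) channel report intracellular cAMP via membrane-potential dye fluorescence (ex 535/em 590 nm). Endogenous PDE-IV was targeted. Compounds were tested at up to 22.9 uM final; RO 20-1724 100 uM served as control.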

[8] = target: Cytochrome P450 2C9 (Homo sapiens) (UniProt P11712); assay: qHTS Assay for Inhibitors and Substrates of Cytochrome P450 2C9 (AID 883); settings: recombinant CYP2C9, luciferin-H luminescence, 60 min; series mostly up to 57.1 µM; also: % is scaled to controls: 0 for no effect and ±100 for the full control effect; nearly all actives have a fitted effect of over 60% in size
Summary of the method: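 Inhibition of CYP2C9 is scored as loss of luminescence, with 57uM sulphaphenazole defining 100% inhibition. Substrate Luciferin-H is used at 100uM, equal to its KM; enzyme at 10nM in 25mM KPO4, 60 min at 37C with NADPH regeneration.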

[9] = target: Cytochrome P450 3A4 (Homo sapiens) (UniProt P08684); assay: qHTS Assay for Activators of Cytochrome P450 3A4 (AID 885); settings: recombinant CYP3A4, Luciferin-PPXE luminescence, 60 min; series mostly up to 57.1 µM; also: nearly all actives have a fitted effect of over 65% in size; also: potency is read from the fitted curve at half-maximal effect
Summary of the method: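 Using 20nM recombinant human CYP3A4 in potassium phosphate (200mM), substrate Luciferin-PPXE at 25uM, luminescent luciferin detection followed a 60-min RT NADPH reaction; data scaled to 57 uM ketoconazole.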

[10] = qHTS Assay for Identification of Small Molecule Agonists for Hypoxia Response Element Signaling Pathway (AID 914; active = well fitted activation curve with a large enough effect in the signal ratio, with a control signal flat, not every such curve was filed as active; the % refers to the signal ratio; also: potency is read from the fitted curve at half-maximal effect); settings: ME-180 HRE-bla reporter, beta-lactamase ratio, CoCl2, 17 h; activation: stronger effect = higher value
Summary of the method: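 Read-out: CCF4 FRET ratio of 460nm to 530nm emission (excitation 405nm) after 2.5 hours at room temperature, taken from HRE-bla ME-180 cells that had been exposed to compound and EC50 CoCl2 for 17 hours.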

[11] = qHTS Assay for Lipid Storage Modulators (AID 1519; calls by dose curve); settings: Drosophila S3 cells, BODIPY lipid droplet/cell ratio, laser cytometry, cells loaded with oleic acid; for activity change, negative = inhibition: at 57.5 µM (top of the series)
Summary of the method: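 Cells seeded at 5,000 per well were treated with compounds over a concentration series and loaded with oleic acid (400 uM, as added). Lipid droplet fluorescence (488 nm excitation, 500-530 nm channel) was read by laser-scanning cytometry and normalized to 20 uM Triacsin C.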

[12] = Primary qHTS for small molecule stabilizers of the endoplasmic reticulum resident proteome: Secreted ER Calcium Modulated Protein (SERCaMP) assay (AID 1508630); settings: SH-SY5Y GLuc-SERCaMP (Gaussia luciferase released on ER calcium loss) secretion, thapsigargin, luminescence; series mostly up to 38.4 µM; also: % is scaled to controls: 0 for no effect and ±100 for the full control effect
Summary of the method: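 The SH-SY5Y reporter protocol was run at 3 concentrations up to 38.3 uM (primary) or 11 concentrations (follow-up): 16 h compound, 100 nM thapsigargin for 4 h, then extracellular luciferase luminescence.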

[13] = Stat Signaling Pathway (AID 446; active = well fitted curve in either direction with a large enough effect, not every such curve was filed as active;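 also: ME-180 cervical cancer cells given 40 pM IL-6 alongside compound; SIE-controlled beta-lactamase reporter measured as 460/530 nm FRET emission ratio; % is scaled to controls: 0 for no effect and ±100 for the full control effect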); settings: ME-180 (cervical carcinoma) SIE beta-lactamase reporter, IL-6 stimulated, 5 h; at 7.69 µM (top of the series) unless noted
Summary of the method: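 Overnight-plated ME-180 cells bearing a STAT Inducible Element beta-lactamase reporter; 5 h co-exposure to compound and 40 pM IL-6; values normalized to 300 pM IL-6 and 125 nM JAK inhibitor controls.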

[14] = target: Cytochrome P450 3A4 (Homo sapiens) (UniProt P08684); assay: qHTS Assay for Inhibitors and Substrates of Cytochrome P450 3A4 (AID 884); settings: recombinant CYP3A4, Luciferin-PPXE luminescence; series mostly up to 57.1 µM; also: nearly all actives have a fitted effect of over 50% in size; also: potency is read from the fitted curve at half-maximal effect
Summary of the method: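 Luminescent readout of luciferin produced by CYP3A4 (20 nM) dealkylation of Luciferin-PPXE, 25 uM (its KM). NADPH-driven reaction ran 60 min at RT after 10 min compound preincubation; data scaled to 57 uM ketoconazole as 100% inhibition.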

[15] = target: Mitogen-activated protein kinase 10 (Mus musculus) (UniProt Q61831); assay: JNK3 AlphaScreen Assay (AID 530; active = well fitted curve in either direction with a large enough effect, not every such curve was filed as active); settings: JNK3 lysate, c-Jun phosphorylation; series mostly up to 57.1 µM
Summary of the method: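 Kinase buffer: 20 mM Tris-HCl pH 7.6, 10 mM MgCl2, 1 mM DTT, 0.1 mM Na3VO4, 0.01% Tween-20; ATP 10 uM. Substrate biotin-GST-cJun(1-79), enzyme from activated HepG2 lysates. Detection by Ser73 phospho-antibody AlphaScreen.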

[16] = Confirmation and Secondary Assay for Modulators of Hemoglobin Beta Chain Splicing at IVS2 654 locus (AID 910); settings: HeLa EGFP-654 splicing reporter, GFP fluorescence, 48 h; series mostly up to 38.3 µM;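 also: HeLa cells stably carrying EGFP split by mutant beta-globin IVS2-654 intron; per-well total GFP intensity by laser scanning cytometry after 2-day treatment; % of control where 0% means no effect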
Summary of the method: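 Readout: per-well total peak green fluorescence (488 nm ex, 500–520 nm em) from objects 5–250 µm, reflecting correct splicing of an EGFP-654 reporter. Compounds were applied for 2 days at 37 °C to overnight-plated HeLa EGFP-654 cells; controls were DMSO and 500 nM IVS2-654 PNA.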

[17] = Confirmation and Secondary Assay for Modulators of Hemoglobin Beta Chain Splicing at IVS2 705 locus (AID 930); settings: HeLa EGFP-705 splicing reporter, GFP fluorescence, 48 h; series mostly up to 38.3 µM;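 also: HeLa cells stably expressing the EGFP-705 splicing reporter; GFP fluorescence per well restored by corrected splicing of the IVS2-705 intron in EGFP; % of control where 0% means no effect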
Summary of the method: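 HeLa EGFP-705 reporter; 500 cells/well, o/n 37C 5% CO2; cpd 2 d; 488 ex/500-520 em laser scan; total peak GFP intensity/well. Ref: 500 nM […] antisense PNA.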

[18] = target: Cytochrome P450 2C19 (Homo sapiens) (UniProt P33261); assay: qHTS Assay for Inhibitors and Substrates of Cytochrome P450 2C19 (AID 899); settings: recombinant CYP2C19, luciferin-H EGE luminescence; series mostly up to 57.1 µM; also: nearly all actives have a fitted effect of over 60% in size; also: potency is read from the fitted curve at half-maximal effect
Summary of the method: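 5nM enzyme + 10uM Luciferin-H EGE (=KM), 50mM KPO4; cpd pin-transferred, 10 min 37C; NADPH regen, 60 min 37C; stopped w/ luciferin detection reagent, 20 min; luminescence. Normalized to 57uM ketoconazole (AC100).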

[19] = measured here: cell count channel max response
[20] = measured here: lipid channel max response

Chain of Cytochrome P450 3A4 (Homo sapiens) (P08684 whole entry, looked up): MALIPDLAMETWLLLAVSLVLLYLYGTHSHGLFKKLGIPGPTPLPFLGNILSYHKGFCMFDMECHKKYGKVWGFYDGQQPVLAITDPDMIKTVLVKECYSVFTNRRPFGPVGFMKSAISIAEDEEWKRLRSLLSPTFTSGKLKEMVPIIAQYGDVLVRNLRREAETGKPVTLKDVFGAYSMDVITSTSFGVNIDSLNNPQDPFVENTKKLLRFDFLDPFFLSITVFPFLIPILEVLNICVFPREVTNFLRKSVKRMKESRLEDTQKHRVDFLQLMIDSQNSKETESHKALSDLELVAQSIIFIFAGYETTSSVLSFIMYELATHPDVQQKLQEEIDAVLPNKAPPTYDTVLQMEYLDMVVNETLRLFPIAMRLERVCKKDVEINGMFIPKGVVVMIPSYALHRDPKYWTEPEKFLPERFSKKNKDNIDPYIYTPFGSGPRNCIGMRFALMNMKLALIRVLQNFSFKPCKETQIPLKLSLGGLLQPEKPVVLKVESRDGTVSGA
Chain of Cytochrome P450 1A2 (Homo sapiens) (P05177 whole entry, looked up): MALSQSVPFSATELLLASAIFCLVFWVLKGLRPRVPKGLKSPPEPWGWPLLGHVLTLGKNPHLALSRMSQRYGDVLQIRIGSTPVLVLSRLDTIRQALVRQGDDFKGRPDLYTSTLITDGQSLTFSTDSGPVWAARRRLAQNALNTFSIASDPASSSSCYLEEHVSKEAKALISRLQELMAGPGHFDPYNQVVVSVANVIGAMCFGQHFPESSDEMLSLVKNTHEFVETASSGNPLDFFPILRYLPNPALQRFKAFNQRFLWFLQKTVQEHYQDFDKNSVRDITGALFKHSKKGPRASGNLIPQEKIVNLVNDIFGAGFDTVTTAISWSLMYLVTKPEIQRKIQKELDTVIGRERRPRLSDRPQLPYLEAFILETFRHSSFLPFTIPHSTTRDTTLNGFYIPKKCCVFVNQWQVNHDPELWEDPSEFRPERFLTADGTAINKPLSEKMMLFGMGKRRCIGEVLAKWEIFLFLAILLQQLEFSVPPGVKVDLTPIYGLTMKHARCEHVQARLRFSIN
Chain of Lysosomal acid glucosylceramidase (Homo sapiens) (P04062 whole entry, looked up): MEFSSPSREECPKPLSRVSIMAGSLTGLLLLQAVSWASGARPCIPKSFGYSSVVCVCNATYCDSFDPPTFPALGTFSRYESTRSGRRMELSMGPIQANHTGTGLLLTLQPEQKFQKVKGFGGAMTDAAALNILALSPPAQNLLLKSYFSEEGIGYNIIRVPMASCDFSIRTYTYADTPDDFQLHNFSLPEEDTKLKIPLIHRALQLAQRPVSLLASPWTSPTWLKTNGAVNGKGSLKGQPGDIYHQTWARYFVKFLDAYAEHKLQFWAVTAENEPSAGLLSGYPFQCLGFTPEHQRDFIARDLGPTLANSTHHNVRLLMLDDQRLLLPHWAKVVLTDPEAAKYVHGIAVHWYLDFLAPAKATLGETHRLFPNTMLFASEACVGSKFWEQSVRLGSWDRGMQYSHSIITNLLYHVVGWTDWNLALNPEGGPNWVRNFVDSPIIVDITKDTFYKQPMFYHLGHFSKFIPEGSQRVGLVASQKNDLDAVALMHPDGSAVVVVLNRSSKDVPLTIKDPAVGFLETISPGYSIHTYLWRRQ
Chain of Glucocorticoid receptor (Homo sapiens) (P04150 whole entry, looked up, the tested form may be a part): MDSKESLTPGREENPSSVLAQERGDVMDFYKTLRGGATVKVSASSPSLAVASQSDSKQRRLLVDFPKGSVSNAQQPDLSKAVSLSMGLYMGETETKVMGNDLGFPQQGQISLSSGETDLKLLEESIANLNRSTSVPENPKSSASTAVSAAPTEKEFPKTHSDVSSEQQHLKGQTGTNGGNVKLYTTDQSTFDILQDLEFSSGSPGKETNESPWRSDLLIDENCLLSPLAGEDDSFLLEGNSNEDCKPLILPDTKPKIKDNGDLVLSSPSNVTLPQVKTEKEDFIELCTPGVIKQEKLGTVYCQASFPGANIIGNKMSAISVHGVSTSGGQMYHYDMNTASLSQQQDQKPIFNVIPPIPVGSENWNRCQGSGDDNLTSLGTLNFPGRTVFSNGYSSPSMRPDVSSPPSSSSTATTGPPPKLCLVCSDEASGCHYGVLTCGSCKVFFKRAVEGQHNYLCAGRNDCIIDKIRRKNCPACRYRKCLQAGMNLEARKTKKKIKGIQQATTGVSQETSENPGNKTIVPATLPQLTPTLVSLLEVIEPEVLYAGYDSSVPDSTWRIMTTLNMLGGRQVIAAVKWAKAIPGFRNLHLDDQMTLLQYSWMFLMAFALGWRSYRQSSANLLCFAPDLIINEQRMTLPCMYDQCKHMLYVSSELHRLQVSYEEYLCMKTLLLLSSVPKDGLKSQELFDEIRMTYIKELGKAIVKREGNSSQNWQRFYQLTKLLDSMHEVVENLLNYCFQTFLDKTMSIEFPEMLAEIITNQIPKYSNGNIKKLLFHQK
Chain of 3',5'-cyclic-AMP phosphodiesterase 4B (Homo sapiens) (Q07343 whole entry, looked up): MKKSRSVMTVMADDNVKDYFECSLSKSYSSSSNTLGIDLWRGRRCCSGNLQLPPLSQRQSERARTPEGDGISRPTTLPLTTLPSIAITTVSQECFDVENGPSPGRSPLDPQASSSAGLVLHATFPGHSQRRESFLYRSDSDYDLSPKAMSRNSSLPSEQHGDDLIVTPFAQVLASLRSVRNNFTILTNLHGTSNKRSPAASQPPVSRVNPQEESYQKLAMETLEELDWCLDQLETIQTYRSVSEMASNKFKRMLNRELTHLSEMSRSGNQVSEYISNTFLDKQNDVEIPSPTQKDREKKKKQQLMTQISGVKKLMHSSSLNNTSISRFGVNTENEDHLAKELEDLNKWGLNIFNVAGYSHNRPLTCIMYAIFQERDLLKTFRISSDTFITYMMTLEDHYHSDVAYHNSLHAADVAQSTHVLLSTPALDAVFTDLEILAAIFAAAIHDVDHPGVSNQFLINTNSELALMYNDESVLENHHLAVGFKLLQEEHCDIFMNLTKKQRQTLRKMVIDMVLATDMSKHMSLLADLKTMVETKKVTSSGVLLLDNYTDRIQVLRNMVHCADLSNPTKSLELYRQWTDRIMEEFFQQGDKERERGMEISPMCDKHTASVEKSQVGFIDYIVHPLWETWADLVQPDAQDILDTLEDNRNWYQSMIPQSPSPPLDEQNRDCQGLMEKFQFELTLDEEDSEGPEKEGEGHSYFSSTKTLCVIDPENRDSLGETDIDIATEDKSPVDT
Chain of Cytochrome P450 2C19 (Homo sapiens) (P33261 whole entry, looked up): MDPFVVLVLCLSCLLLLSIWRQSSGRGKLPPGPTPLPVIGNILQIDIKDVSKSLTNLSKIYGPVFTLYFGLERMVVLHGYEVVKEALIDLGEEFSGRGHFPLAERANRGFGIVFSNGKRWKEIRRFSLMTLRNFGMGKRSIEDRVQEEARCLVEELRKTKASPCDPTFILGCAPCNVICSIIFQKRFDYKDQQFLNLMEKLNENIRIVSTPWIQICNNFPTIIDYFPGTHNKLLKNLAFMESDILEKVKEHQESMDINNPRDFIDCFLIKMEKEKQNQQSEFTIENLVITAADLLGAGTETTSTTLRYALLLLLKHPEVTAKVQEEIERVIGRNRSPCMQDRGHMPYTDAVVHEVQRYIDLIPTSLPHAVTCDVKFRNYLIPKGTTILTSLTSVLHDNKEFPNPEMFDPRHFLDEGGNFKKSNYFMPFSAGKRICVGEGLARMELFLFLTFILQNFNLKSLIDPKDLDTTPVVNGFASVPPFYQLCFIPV
Chain of Cytochrome P450 2C9 (Homo sapiens) (P11712 whole entry, looked up): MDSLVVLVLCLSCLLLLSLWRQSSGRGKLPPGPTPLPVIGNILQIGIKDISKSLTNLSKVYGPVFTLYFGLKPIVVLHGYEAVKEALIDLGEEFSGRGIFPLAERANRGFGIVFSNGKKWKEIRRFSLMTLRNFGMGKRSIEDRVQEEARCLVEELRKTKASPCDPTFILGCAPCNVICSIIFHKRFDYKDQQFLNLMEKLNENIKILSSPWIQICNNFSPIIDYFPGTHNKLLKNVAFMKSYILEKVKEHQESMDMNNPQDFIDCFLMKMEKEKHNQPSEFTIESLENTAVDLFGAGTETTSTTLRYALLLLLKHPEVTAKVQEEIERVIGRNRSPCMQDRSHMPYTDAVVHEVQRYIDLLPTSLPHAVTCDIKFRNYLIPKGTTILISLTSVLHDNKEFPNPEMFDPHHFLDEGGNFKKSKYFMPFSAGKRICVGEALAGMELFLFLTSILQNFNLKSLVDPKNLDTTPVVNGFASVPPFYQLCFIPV

Cn1cc(-c2nc3cnc(Oc4cccc(Cl)c4)nc3n(CCC#N)c2=O)c2ccccc21
Potency [1]: > 11.4 µM (inactive) | activity change, negative = inhibition [2]: 0.05% (inactive) | Potency [3]: 2.51 µM (active) | activity change, negative = inhibition [4]: 21.5% (inactive) | Potency [5]: > 9.22 µM (inactive) | Potency [6]: > 46 µM (inactive) | Potency [7]: inactive | Potency [8]: inactive | Potency [9]: inactive | Potency [10]: 1.58 µM (active) | activity change, negative = inhibition [11]: -7.95% (inactive) | max response [11, 19]: 6.76% | max response [11, 20]: 0.937% | Potency [12]: inactive

O=C(c1cccc(F)c1)N1CCC2(CC1)CCN(c1ccccc1)CC2
Potency [1]: > 11.4 µM (inactive) | activity change, negative = inhibition [2]: -0.371% (inactive) | Potency [3]: 15.8 µM (active) | activity change, negative = inhibition [4]: -2.46% (inactive) | activity, negative = inhibition [13]: -10.8% (inactive) | Potency [6]: > 46 µM (inactive) | Potency [7]: inactive | Potency [14]: inactive | Potency [9]: 7.94 µM (active) | activity change, negative = inhibition [11]: 3.88% (inactive) | max response [11, 19]: -3.82% | max response [11, 20]: 4.22% | Potency [12]: inactive

Cc1cccc(CNc2ncnc3ccc(-c4cccc(C#N)c4)cc23)c1
Potency [1]: > 11.4 µM (inactive) | activity change, negative = inhibition [2]: -19.4% (inactive) | Potency [3]: 0.631 µM (active) | activity change, negative = inhibition [4]: -25.8% (inactive) | activity, negative = inhibition [13]: -6.66% (inactive) | Potency [6]: > 46 µM (inactive) | outcome [15]: inactive | outcome [16]: inactive | outcome [17]: inactive | activity change, negative = inhibition [11]: 0.488% (inactive) | max response [11, 19]: -20.2% | max response [11, 20]: -19.2% | Potency [12]: inactive

COc1ccc(NC(=O)N2CCCC3(CCNCC3)C2)cc1
Potency [1]: > 11.4 µM (inactive) | activity change, negative = inhibition [2]: -1.83% (inactive) | Potency [3]: inactive | activity change, negative = inhibition [4]: 1.68% (inactive) | activity, negative = inhibition [13]: 5.73% (inactive) | Potency [6]: > 46 µM (inactive) | Potency [7]: inactive | Potency [9]: inactive | Potency [18]: inactive | activity change, negative = inhibition [11]: 4.28% (inactive) | max response [11, 19]: -5.9% | max response [11, 20]: 0.941% | Potency [12]: inactive

COc1ccc(C(=O)N2CCC[C@@]3(CCN(C(=O)Nc4ccccc4)C3)C2)cc1
Potency [1]: > 11.4 µM (inactive) | activity change, negative = inhibition [2]: -19.4% (inactive) | Potency [3]: 15.8 µM (active) | activity change, negative = inhibition [4]: 12.1% (inactive) | activity, negative = inhibition [13]: -4.43% (inactive) | Potency [6]: > 46 µM (inactive) | Potency [7]: inactive | Potency [9]: inactive | activity change, negative = inhibition [11]: 10.7% (inactive) | max response [11, 19]: 8.67% | max response [11, 20]: 24.1% | Potency [12]: inactive

Cc1nc2cnc(N(C)C)nc2n(Cc2ccc(F)cc2)c1=O
Potency [1]: > 11.4 µM (inactive) | activity change, negative = inhibition [2]: 3.79% (inactive) | Potency [3]: 2 µM (active) | activity change, negative = inhibition [4]: 1.01% (inactive) | Potency [5]: > 9.22 µM (inactive) | Potency [6]: > 46 µM (inactive) | outcome [15]: inactive | Potency [8]: inactive | Potency [14]: 25.1 nM (active) | Potency [9]: inactive | Potency [18]: 1.58 µM (active) | activity change, negative = inhibition [11]: 5.88% (inactive) | max response [11, 19]: 15% | max response [11, 20]: 21.5% | Potency [12]: inactive
